# Laboratory results published in ChEMBL document CHEMBL3988442, “University of Dundee, Small-Polar-MMV Screening Library” (2021).
# The whole screen tested about 48,000 compounds, of which about 13,000 (27%) showed an effect of 50% or more. This is one part of the list.
# Tested on: Wolbachia pipientis
# Test: Anti-Wolbachia Cell-Based Screen
# Type: functional
# Parameters: scale not given: in the data most compounds retested in dose-response had high values
# Conditions: 5 µM
row,SMILES,Percent Effect [%]
1,Nc1cc(CCC2CN(Cc3ccc4c(c3)OCCO4)CCO2)ccn1 (stereo not drawn),90.24
2,c1ccc(N2CCN(Cc3cnc(C4CCCCO4)nc3)CC2)cc1 (stereo not drawn),50.77
3,Cc1nc(CN(C)C(=O)C2CCC(=O)N(CCN(C)C)C2)cs1 (stereo not drawn),7.495
4,Cc1cnn(CC2CCCCN2C(=O)c2ccc(N(C)C)nc2)c1 (stereo not drawn),89.91
5,O=C1CN(C(=O)c2nnn(-c3ccc(C(F)(F)F)cc3)n2)CCN1,7.084
6,Cc1cnc(C(=O)NCc2ccc3c(c2)CCCN3C)cn1,101.2
7,CCCc1nnc(C(=O)N(C)Cc2ccc(OC)cc2)o1,16.32
8,COc1ccc(CNC(=O)NC(C)Cn2cccn2)cc1O (stereo not drawn),8.397
9,O=C(CN1CCCCCC1)NCc1ccc2[nH]c(=O)[nH]c2c1,33.1
10,CN(C)C(=O)c1ccc(N2CCC3(CCC(=O)N(CCO)C3)CC2)nc1,-10.7
11,Cn1cncc1-c1nnc([C@H]2CCN(Cc3ccc(F)c(F)c3)C2)o1,-0.5491
12,CC(C)NC(=O)CNC(=O)C12CCC(=O)N1c1cc(Cl)ccc1S2 (stereo not drawn),-9.931
13,Cc1ccc(N2CCCc3sc(C(=O)NCCO)nc32)nn1,-4.347
14,CC/N=c1\nc(NCC)nc2n1C(O)(Nc1ccc(C)cc1C)CS2 (stereo not drawn),134.3
15,O=S(=O)(Cc1ccccc1Cl)NC(CO)c1ccco1 (stereo not drawn),-8.194
16,CC1COC2(CCN(C(=O)Cc3ccncc3)CC2)C1.O=C(O)C(F)(F)F (stereo not drawn),99.32
17,O=C([C@@H]1CCCO1)N1CCOCC2(CCN(Cc3cccnc3)C2)C1 (stereo partly drawn),95.11
18,CCN1CCN(C)C(=O)C12CCN(Cc1csc(C)n1)CC2.O=C(O)C(F)(F)F,113.1
19,Cn1cnnc1CNC(=O)CCCOc1ccccc1Cl,2.629
20,O=C(Cn1ccnc1)N1C[C@@H]2CC[C@H](Oc3ccccc3Cl)[C@@H]2C1,-8.109
21,CCOc1nnc(CN2CCC(c3nc4ccccc4[nH]3)CC2)s1,-10.51
22,Cc1ccc(C2CSCCN2C(=O)c2ccc(C(N)=O)cc2)o1 (stereo not drawn),-7.519
23,O=C1CCCN1Cc1nnn2c1CN(c1ncccn1)CCC2,-7.828
24,O=C(NCC1CC1)C1CN(C(=O)c2cccs2)CC12CCOCC2 (stereo not drawn),-5.71
25,Cc1nccc(CNC(=O)NCCOc2ccc(F)c(F)c2)n1,-14.18

row,SMILES,Percent Effect [%]
1,Cc1cccc2c(CCNS(=O)(=O)C3CCOC3)c[nH]c12 (stereo not drawn),14.98
2,O=C(Nc1cccc(OCc2cccc(F)c2)c1)C1COCCO1 (stereo not drawn),-8.331
3,COc1ccccc1OCC(=O)NCC(O)(c1ccccc1)C1CC1 (stereo not drawn),-11.16
4,O=C(O)C(F)(F)F.O=C1NC2(CCN(c3ncccn3)CC2)CC1c1cccnc1 (stereo not drawn),-4.388
5,Cc1cc(=O)n(C)cc1NC(=O)Cc1cc(F)ccc1F,0.6087
6,CN(Cc1cc(Cl)ccc1Cl)Cc1ncnn1C,20.54
7,Cc1cc(C)n(CC(=O)N2Cc3cnc(C(C)(C)C)nc3C2)n1,-6.513
8,N#Cc1ccnc(N2CCN(CC(O)c3cccc(F)c3)CC2)c1 (stereo not drawn),-9.554
9,Cc1cccnc1CC(C)N(C)C(=O)c1cccs1 (stereo not drawn),-6.366
10,CC(C)N1CCCC(C(=O)N2CCN(c3cccc(C(=O)O)c3)CC2)C1 (stereo not drawn),107.1
11,O=C(NCCc1cccc(F)c1)c1nc2c(s1)CCCN2C(=O)C1CC1,109.4
12,Cc1noc(C(C)C)c1C(=O)NCc1cccnc1,107.3
13,CN(Cc1ccc2c(c1)OCO2)Cc1nc(-c2ccco2)no1,2.905
14,O=C(CN1CCOc2ccc(Cl)cc21)NCCCn1ccnc1,9.044
15,COCCCNC(=O)C(C)(C)N(C)C1CCCC1,11.81
16,CCCSc1ncc(C2CC(=O)NCc3nc4ccccn4c32)cn1 (stereo not drawn),2.221
17,O=C(CCc1cc(Br)cs1)NCCCn1ccnc1,-0.5451
18,Cc1occc1C(=O)N1CCC[C@]2(C[C@@H](OCc3ccncc3)CO2)C1.O=C(O)C(F)(F)F,-11.73
19,Cn1cc(CN2CCCC(Cn3cc(CCCO)nn3)C2)cn1 (stereo not drawn),-7.109
20,COC(=O)c1ccc(C2CC(=O)Oc3cc(C)[nH]c(=O)c32)cc1 (stereo not drawn),-3.935
21,Cn1nnc2c1C(COCC1CC1)CN(C(=O)Cc1ccsc1)C2 (stereo not drawn),2.514
22,Cc1ccc(CN2CC[C@H]3C(=O)N(Cc4cccnc4)CCO[C@H]3C2)o1.O=C(O)C(F)(F)F.O=C(O)C(F)(F)F,-24.56
23,O=C(C1CCOc2ccccc21)N1CCOc2cccc(F)c21 (stereo not drawn),6.908
24,O=C(CC1CCCO1)NCCc1ccc(Br)cc1F (stereo not drawn),2.724
25,COCCN1C(=O)C2(CCC(C(=O)Nc3cccc(C)c3)CC2)N=C1C (stereo not drawn),-14.6

row,SMILES,Percent Effect [%]
1,CN1CCN(Cc2c(Cl)ccc(O)c2Cl)CC1C(=O)O (stereo not drawn),96.73
2,CN(Cc1cccc2ncccc12)C(=O)CCC(F)(F)F,-3.963
3,Cn1ccnc1C(=O)N[C@@H]1CN(Cc2ccc(F)cc2)[C@@H]2CCCO[C@@H]21.O=C(O)C(F)(F)F,106
4,Cc1cnc2c(S(=O)(=O)NC(=O)C(C)OCC3CC3)cccc2c1 (stereo not drawn),-0.9774
5,O=C(NC1CCCN(c2ccccc2Cl)C1)c1nc(=O)[nH][nH]1 (stereo not drawn),109.8
6,Cn1ccnc1CN1C[C@@H](CN2CCCCC2)[C@@H](CO)C1,-0.1943
7,N#Cc1ccc(N2CCC3(CCC(=O)N3Cc3ccncc3)CC2)nc1.O=C(O)C(F)(F)F.O=C(O)C(F)(F)F,101
8,Cc1ccc(CN2CCOCC2)cc1NCc1ccsc1,-9.351
9,FC(F)(F)C1CN(c2nc(-c3ccccc3)no2)CCO1 (stereo not drawn),1.85
10,COc1ccc(C2C3=C(CCCC3=O)Nc3nc(SC)nc(N)c32)cc1 (stereo not drawn),12.57
11,O=C(COC1CCCC1)N1C[C@@H]2CN(Cc3ccoc3)CCO[C@@H]2C1.O=C(O)C(F)(F)F,-10.48
12,CCC[C@H]1CN(C2CCOCC2)C[C@@H]1NC(=O)CCCn1ccnc1,-3.438
13,CN1C[C@@H](F)[C@@H](OCc2nc3ccccc3[nH]2)C1,-2.12
14,Cc1cc(NC(=O)N(C)C2CCN(c3ccccc3F)C2=O)n(C)n1 (stereo not drawn),-7.553
15,CSc1ccc(C(=O)N2CCOCC2c2c(C)nn(C)c2C)o1 (stereo not drawn),94.08
16,Cc1cc(C)nc(N(C)CCN(C)C2CCCC2)n1,8.027
17,Cc1nc(CN(C)C2CCN(CCC(=O)N3CCOCC3)C2)no1 (stereo not drawn),118.2
18,COCCCNC(=O)Nc1ccc(F)c(C(N)=O)c1,133.6
19,O=C(O)CCNC(=O)C1(c2cccc(Br)c2)CCOCC1,-13.76
20,CNC(=O)c1cccc(CC2COCCN(Cc3ccc(C)o3)C2)n1 (stereo not drawn),193.8
21,COc1ccc(NC(=O)C2CCOC2)c(N2CCN(C(C)=O)CC2)n1 (stereo not drawn),4.465
22,O=C(CCc1cccs1)NCC1CCCN1c1cccnn1 (stereo not drawn),-0.2437
23,CCOC(=O)NC(C(=O)NCc1ccc(N2CCCCC2)nc1)C(C)C (stereo not drawn),2.776
24,CN(C)Cc1nc2c(o1)CN(C(=O)NCc1cccc(F)c1)C2.O=C(O)C(F)(F)F,-9.503
25,Cc1nc(C(=O)N2CCOC(Cc3ccc(F)cc3)C2)co1 (stereo not drawn),139

row,SMILES,Percent Effect [%]
1,CS(=O)(=O)N1C[C@@H](F)[C@@H](OCc2nc3ccccc3o2)C1,18.73
2,O=C(C1CN(Cc2ccoc2)CC12CCOCC2)N1CCCC1 (stereo not drawn),-22.56
3,CCc1cnc(N2CC[C@@H]3CN(C(C)=O)CCO[C@@H]3C2)nc1,6.886
4,COc1ccccc1CCNC(=O)N(C)C(C)CS(C)(=O)=O (stereo not drawn),-10.73
5,C[C@@H]1CN(C2(C(=O)N(C)C)Cc3ccccc3C2)C[C@H](C)O1,1.411
6,CNC(=O)COC1COC2(CCN(c3ccc(C#N)cc3)CC2)C1.O=C(O)C(F)(F)F (stereo not drawn),4.884
7,CCc1nc(CN2CCCN(C(=O)C(C)COC)CC2)cs1 (stereo not drawn),7.127
8,Cc1c(C(=O)NC2(C#N)CCSC2)cnn1-c1ccccc1Cl (stereo not drawn),-17.58
9,COC(=O)CC1CCCCN1CC(=O)Nc1ccc(F)cc1Cl (stereo not drawn),107.7
10,O=C(CS(=O)(=O)C1CCCC1)NC1CCCc2cc(OC(F)F)ccc21 (stereo not drawn),-7.219
11,N#Cc1cccc(S(=O)(=O)NC(=O)CCOCC(F)(F)F)c1,2.733
12,COCCN(C)Cc1cc(Cl)ccc1OCC(O)CN1CCCCCC1 (stereo not drawn),95.86
13,O=C(NCCNC(=O)C1CCN(CC(F)(F)F)CC1)c1ccoc1,16.83
14,CNc1cc2c(nn1)CCN(C(=O)c1ccc3c(c1)CCC3)C2,114.4
15,Cc1cc(C)n(CC(C)NCCn2nc(C)c(Cl)c2C)n1 (stereo not drawn),9.985
16,COCCN(Cc1ccccc1Cl)C(=O)c1c(C)cc(C)[nH]c1=O,2.486
17,CCn1ccc2ccnc(CC3CN(C(=O)Cn4ccnc4C)C3)c21.O=CO,124.4
18,COc1ccc(C2(C(=O)N3CC(c4cccnc4)C3)CC2(C)C)cc1 (stereo not drawn),-12.52
19,CCCN(Cc1cccnc1)Cc1ccc(C2CCCCO2)o1 (stereo not drawn),8.313
20,NC(=O)c1ccccc1Oc1cnc(C2CCCN2)cn1 (stereo not drawn),134.2
21,CC1CN(c2ccc(C#N)cn2)CCN1c1ccc2nncn2n1 (stereo not drawn),-4.12
22,Cc1cc(CN(C)C(=O)NCc2ccnc(N(C)C)c2)no1,-11.21
23,CC(C)N1CCCC2(CCN(c3nccc(C(F)(F)F)n3)C2)C1=O (stereo not drawn),-9.493
